The campaign covered roughly 59,000 compounds. Fewer than 10 were called active. No rule for the calls is given here. Not all results are given here.
Assay: qHTS Assay for Spectroscopic Profiling in A647 Spectral Region
Details: Compound fluorescence, A647 channel (570/671 nm), Tris buffer; stronger effect = higher value
Description: NIH Molecular Libraries Screening Centers Network [MLSCN] NIH Chemical Genomics Center [NCGC] […] Occasionally, the artifactual effect may originate from the compounds own spectral or other biophysical properties which generally tend to track its assay concentration. Pre-screening/profiling the library with respect to the compounds spectral properties should help one exclude false positives early on. While the most informative fluorescent profiling data set is obtained by performing a full excitation and emission scan of each well by using a monochromator-based plate reader, such an approach is practical only on a very limited scale as scanning each well requires long time. An alternative approach, applied here, is to perform plate reader scans using selected excitation and emission wavelength pairs to generate a multidimensional relational database that correlates compound concentration and the respective relative fluorescence intensity at a given wavelength set. A standard curve of Alexa 647 (A647) present on each plate as six-point concentration series, was used to compute a normalized fluorescence response, termed dye-equivalent concentration, for each compound at each concentration.
NCGC Assay Protocol Summary: Buffer: 100 mM Tris buffer, pH 8.0 Dye standard plate: The wells in columns 1 through 4 of a Kalypsys polypropylene 1536-well compound plate were filled with standard solutions of fluorophore corresponding to the spectral region of interest. Solutions of A647 were placed in the following wells: AC1, AD1: 3 mM, AC2, AD2: 300 uM, AC3, AD3: 30 uM, AC4, AD4: zero (DMSO), AE1, AF1: 3 uM, AE2, AF2: 900 nM, AE3, AF3: 300 nM, AE4, AF4: zero (DMSO). Assay Steps: Six uL of buffer were dispensed to 1536-well Greiner black plates. Compounds and dye standards (23 nL) were transferred via Kalypsys PinTool. The plates were incubated for 15 min at room temperature, and then read on ViewLux (Perkin-Elmer) High-throughput CCD imager using 570 nm and 671 nm excitation and emission filter set. Keywords: NIH Roadmap, MLSCN, MLI, MLSMR, qHTS, NCGC, A647, A-647, Fluorescent Profiling.

Max dye-equivalent concentration, inactive:
CC(=O)/C(=N\N=C(N)N)c1ccccc1 1 nM
Clc1ccc(Cc2nn3c(-c4ccncc4)nnc3s2)cc1 4 nM
CCc1cc(Br)ccc1NC(=O)C1CCCO1 (stereo not given) 19 nM
CCCS(=O)(=O)Nc1c(C(=O)O)[nH]c2ccccc12 1 nM
CCCCSc1nnc(-c2ccc(C)cc2)o1 5.1 nM
CCOC(=O)c1oc2ccccc2c1NC(=O)c1cccs1 5.6 nM
CCCS(=O)(=O)N1CCCC(C(=O)N2CCN(c3ccccc3)CC2)C1 (stereo not given) 1 nM
COc1ccc(CN2CN(C(C)C)CSC2=S)cc1 1 nM
COc1ccc(-c2cc3n(n2)CCc2nc4ccccc4n2-3)cc1 1 nM
O=C1c2oc3ccc(Br)cc3c(=O)c2C(c2cccc(F)c2)N1CCO (stereo not given) 3.9 nM
Cc1cc(N2CCCCC2)nc2ccc(Cc3ccc4nc(N5CCCCC5)cc(C)c4c3)cc12 3.4 nM
O=C(NC1CC2CCCC(C1)N2C(=O)N1CCCCC1)C1CCCCC1 (stereo not given) 31 nM
CCCCOc1ccccc1/C=c1/sc2nc(-c3oc4ccccc4c3C)nn2c1=O 22 nM
COc1ccccc1N1CCN(C(=O)Cn2nnc(-c3cccs3)n2)CC1 1 nM
COc1ccccc1CNc1ncnc2ccc(-c3ccc4c(c3)OCO4)cc12 31 nM
Cn1c(NC(=O)c2ccco2)c(-c2ccccc2Cl)c(=O)c2ccccc21 1 nM
NC(=S)c1ccc(C(N)=S)o1 5.7 nM
c1ccc(-c2nnc3n2NC(c2ccc4c(c2)OCO4)S3)cc1 (stereo not given) 12 nM
O=C(CCc1ccccc1)Nc1ccc(NC(=O)C2CC2)nc1 45 nM
COC(=O)c1ccc(NCC(=O)c2ccccc2)cc1 1.7 nM
